Laboratory results: PubChem BioAssay AID1159580 (chemical genetic matrix, 2015)
The whole screen tested about 5,500 compounds, of which about 2,000 (36%) were called active. Not shown: some 18% with an inconclusive outcome. The list shows a part of the results. Unmarked numbers belong to inactive results. Cut-off read from the data, not from the text of the source: active = normalized growth mostly below about 0.91 (no sharp cut-off); inconclusive = no clear call, values can overlap the other calls; inactive = mostly above about 0.92.

Test: chemical genetic growth profiling, strain panel (AID 1159580);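 note: tested at 20 µM; growth read once vehicle control cultures reached saturation at 30 °C; 1 = growth at the plate median or of vehicle wells; lower values mean less growth of the strain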
Conditions: S. cerevisiae deletion strains, growth OD

| SMILES | normalized growth (locus YAL013W, strain DEP1, active compounds read low) | normalized growth (locus YAL040C, strain CLN3, active compounds read low) | normalized growth (locus YCL061C, strain MRC1 (second series), active compounds read low) | normalized growth (locus YDR363W, strain ESC2, active compounds read low) | normalized growth (locus YER002W, strain NOP16, active compounds read low) | normalized growth (locus YMR263W, strain SAP30, active compounds read low) | normalized growth (locus YNL175C, strain NOP13, active compounds read low) | normalized growth (locus YNL197C, strain WHI3, active compounds read low) | normalized growth (locus YNL224C, strain SQS1, active compounds read low) | normalized growth (locus YOR083W, strain WHI5 (second series), active compounds read low) | normalized growth (locus YPL241C, strain CIN2, active compounds read low) | normalized growth (locus YHR030C, strain SLT2, active compounds read low) | normalized growth (locus YHR079C, strain IRE1, active compounds read low) | normalized growth (locus YJL095W, strain BCK1, active compounds read low) | normalized growth (locus YJR066W, strain TOR1, active compounds read low) | normalized growth (locus YLR113W, strain HOG1, active compounds read low) | normalized growth (locus YNL183C, strain NPR1, active compounds read low) | normalized growth (locus YOR231W, strain MKK1, active compounds read low) | normalized growth (locus YPL256C, strain CLN2, active compounds read low) |
| --- | --- | --- | --- | --- | --- | --- | --- | --- | --- | --- | --- | --- | --- | --- | --- | --- | --- | --- | --- |
| CCN1CCc2nc(N)oc2CC1 | 1.03 | 0.981 | 1 | 1.03 | 0.993 | 1 | 1.01 | 1.02 | 0.995 | 0.999 | 0.998 | – | – | – | – | – | – | – | – |
| CCCCCCCCCCCCCCCC(=O)OCC(O)[C@H]1OC(=O)C(O)=C1O (some centres undefined) | – | – | – | – | – | – | – | – | – | – | – | 0.804 (active) | 0.83 (active) | 0.823 (active) | 0.777 (active) | 0.724 (active) | 0.703 (active) | 0.834 (active) | 0.763 (active) |
